Shown are actives, neighbours in structure and some others; about 3.2% of the full set was active somewhere.
GDH-TPI counter: counter-screen for M. tuberculosis FBA inhibitors: GDH-TPI coupled enzymes; GDH-TPI coupled enzyme counterscreen, NADH absorbance; AID 588335; actives 1.2% (n = 360,000); inhibition, % at 4.8 µM; in the data active means inhibition above about 30%;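 further: 0% = DMSO wells and 100% = wells lacking the enzyme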
FBA Mtb inh: Mtb fructose-bisphosphate aldolase inhibition; P9WQA3; purified M. tuberculosis FBA, fluorescence read-out; inhibition, % at 1 µM; actives 2.3% (n = 360,000); AID 588726; in the data active means inhibition above about 27%;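 further: 0% = vehicle and 100% = reference inhibitor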
Target sequence (P9WQA3 whole entry, looked up): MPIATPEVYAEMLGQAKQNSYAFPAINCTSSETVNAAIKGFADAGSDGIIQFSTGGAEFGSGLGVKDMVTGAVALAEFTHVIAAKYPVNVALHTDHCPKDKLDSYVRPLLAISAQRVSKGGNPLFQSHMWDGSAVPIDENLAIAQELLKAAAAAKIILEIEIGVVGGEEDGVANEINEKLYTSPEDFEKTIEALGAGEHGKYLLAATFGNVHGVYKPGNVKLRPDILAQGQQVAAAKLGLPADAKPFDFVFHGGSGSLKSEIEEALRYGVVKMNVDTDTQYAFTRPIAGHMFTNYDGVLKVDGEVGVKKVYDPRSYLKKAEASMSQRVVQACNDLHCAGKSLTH
Mtb bLac sens: beta-lactam sensitization of Mtb H37Rv; M. tuberculosis H37Rv growth with meropenem, percent inhibition; inhibition, % at 25 µM; actives 0.27% (n = 330,000); AID 434955; call rule not given here;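 further: growth measured after seven days incubation then overnight dye step; 0% = bacteria only wells and 100% = bacteria with antibiotic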
PriA SSB inh: K. pneumoniae PriA-SSBct interaction inhibition | AlphaScreen SSBct-PriA binding, biotinylated peptide | AID 1272365 | inhibition, % at 33 µM | actives 0.6% (n = 430,000); in the data active means inhibition mostly above about 37%, no sharp cut-off; inactive means mostly below about 20%;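 further: plate controls were negative control peptide for no effect and reference peptide for full effect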
Rv3671c protease: Rv3671c (M. tuberculosis) protease inhibition; actives 0.048% (n = 320,000); inhibition, % at 5.96 µM; P9WHR9;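 further: extracellular domain of Rv3671c used as enzyme; 0% = enzyme with DMSO and 100% = no enzyme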
Mtb UGM inh: Mtb UDP-galactopyranose mutase inhibition; P9WIQ1; purified UGM, fluorescence polarization probe displacement; inhibition, % at 10 µM; actives 0.06% (n = 320,000); AID 504406; in the data active means inhibition above about 10%, passing the limit was not always enough
Rv3671c confirm: Rv3671c protease inhibition, confirmation | shares compounds with Rv3671c protease | inhibition, % at 5.96 µM | actives 40% (n = 140) | AID 2761
Starred values were filed as active, the others as inactive; i = inactive; . = not tested or not shown. Unless noted, no stated cut-off is given here; in the data, active means inhibition above about 38%; inactive means the rest.

SMILES	GDH-TPI counter	FBA Mtb inh	Mtb bLac sens	PriA SSB inh	Rv3671c protease	Mtb UGM inh	Rv3671c confirm
Cc1cc(N)ccc1-n1c(C)ccc1C	-1.7	2.8	2.6	3.8	83.3*	2.0	1.0
N#CCCN(CCC#N)C(=O)C1c2ccccc2Oc2ccccc21	10.4	4.4	3.8	-3.4	83.6*	72.9*	-2.4
Cc1cc(OC(=O)c2ccco2)c2c(C)cc(=O)oc2c1	4.9	0.5	-0.3	-4.1	46.9*	-0.1	73.6*
Nc1ccccc1N1C(=O)c2cccc3cccc(c23)C1=O	3.7	-0.4	-4.0	-4.1	-1.5	0.3	.
CN(C)CCCNc1nc2cc(-c3cccc(Cl)c3)sc2c(=O)n1C	13.7	0.8	.	.	.	.	.
COc1cccc(-c2cc(C(=O)NCc3ccnc(-c4cccs4)c3)n(C)n2)c1	.	.	.	-18.0	.	.	.
Cn1c(/C(C#N)=C/c2ccc(-c3ccc(S(N)(=O)=O)cc3)o2)nc2ccccc21	40.0*	-5.0	-0.9	-7.7	46.9*	7.4	-3.7
O=C(NCC1CCCO1)c1onc(CSc2ccc(Cl)cc2)c1C(=O)O (stereo not given)	4.4	3.2	24.2	-31.6	83.6*	6.1	-0.2
COc1ccc(C=NNC(=O)c2ccoc2C)cc1CN1CCN(c2ccc(F)cc2)CC1	.	.	.	-2.5	.	.	.
Cc1cc(C(=O)N(CC2CCCO2)c2nc3ccc(Cl)cc3s2)on1 (stereo not given)	.	.	.	-11.0	.	.	.
CCOc1ccccc1NC(=O)c1nn(-c2ccc(F)cc2)cc1OC	.	.	.	-2.0	.	.	.
CC1CCN(S(=O)(=O)c2ccc3[nH]c(=O)c(=O)[nH]c3c2)CC1	20.1	7.4	-11.6	-2.5	61.5*	-3.9	-3.2
Cc1cccc2c(=O)oc(-c3ccccc3Cl)nc12	1.7	-0.4	4.1	0.4	50.7*	0.8	71.9*
CCCCc1nnc2c(N(C)S(=O)(=O)c3ccc(OC)cc3)nc3ccccc3n12	.	.	.	0.0	.	.	.
C/C=C(/C)C(=O)O[C@@H]1c2c(ccc3ccc(=O)oc23)OC(C)(C)[C@@H]1OC(=O)/C(C)=C\C	16.2	2.8	-0.4	-5.5	-6.5	1.6	.
Cn1c(O)c(/C=N/NC(=O)c2cc3ccccc3cc2O)c2ccccc21	18.4	-8.2	-5.5	.	47.2*	1.3	22.0
O=C(c1ccc(S(=O)(=O)N2CCCCC2)cc1)N1CCN(c2ncnc3c2nnn3-c2ccccc2)CC1	.	.	.	-23.0	.	.	.
CNC(=O)Cc1cc(=O)[nH]c(SCC(=O)N(C)c2ccccc2)n1	.	.	.	4.0	.	.	.
CC(C)CN1Cc2cc(-c3cccc(F)c3)ccc2-n2nncc2C1	.	8.5	.	.	.	.	.
CCc1cc(=O)oc2cc(C)cc(OC(=O)c3ccco3)c12	3.3	0.3	4.6	-6.3	57.6*	1.6	78.1*
CC1=C(C(N)=O)C(c2ccccc2)n2nc(-c3cccc(C)c3)nc2N1 (stereo not given)	5.9	2.7	-2.9	-1.5	64.8*	-0.9	59.5*
O=C(N/N=C/c1cc(Br)c(O)c(Br)c1O)c1ccc2c(c1)OCCO2	31.4*	18.6	6.3	.	41.7*	1.7	21.1
COc1cc(C=NNC(=O)c2cc(-c3cccs3)nc3ccccc23)ccc1O	.	.	.	-0.1	.	.	.
Cc1cc(S(=O)(=O)Nc2cccc(-c3ccc(S(C)(=O)=O)nn3)c2)ccc1F	.	.	.	0.0	.	.	.
O=C(NCc1ccccc1)N1CCC(c2nnc(-c3ccco3)s2)CC1	.	.	.	-8.0	.	.	.
SMILES	GDH-TPI counter	FBA Mtb inh	Mtb bLac sens	PriA SSB inh	Rv3671c protease	Mtb UGM inh	Rv3671c confirm
CCOC(=O)C(C)Oc1ccc2c(=O)c(-c3cc4ccccc4o3)coc2c1C (stereo not given)	.	.	.	-7.0	.	.	.
O=S(=O)(Nc1ccc(Br)cc1)c1ccc(NS(=O)(=O)c2ccc3c(c2)OCCO3)cc1	.	.	.	-1.0	.	.	.
Cc1cc(C)n(N=Cc2cccc(O)c2)c(=O)c1C(N)=O	.	.	.	-4.3	.	.	.
CCOC(=O)C1Cn2c(nc3c(c2=O)C2(CCCC2)Cc2ccccc2-3)S1 (stereo not given)	19.6	-0.2	-3.6	-6.3	-6.2	2.3	.
CC(C)(C)c1ccc(Oc2coc3cc(OCC(=O)O)ccc3c2=O)cc1	-2.6	1.7	-4.2	-2.3	49.1*	1.0	-10.7
CCCc1cc(=O)oc2cc(C)cc(OCC(=O)NC3CCN(Cc4ccccc4)CC3)c12	6.0	22.9	6.7	-15.8	125.1*	-1.5	-2.5
